From PubChem BioAssay (NCI)
This is part of a sample that, as a whole, favours compounds with a hit. Of some 83,000 tested, about 20% had one in any assay.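 Cell lines were cultured in 96-well plates, exposed to a single compound concentration, and assessed for percent growth 48 hours later.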 Unmarked numbers belong to inactive results. Calls of active or inactive are those of the source. The calls were made as follows: active = growth percent below 10; inactive = the rest.

How the values were obtained:
Assay in all cases: NCI-60 one-dose screen, 48 h (100 = growth as untreated, 0 = no growth, -100 = all killed)
Conditions in all cases: 10 µM unless noted
DU-145 prostate = test system: DU-145 prostate
K-562 leukemia = test system: K-562 leukemia
MALME-3M melanoma = test system: MALME-3M melanoma
MDA-MB-231 breast = test system: MDA-MB-231 breast
RXF 393 renal = test system: RXF 393 renal
SF-268 CNS = test system: SF-268 CNS
SF-295 CNS = test system: SF-295 CNS
SF-539 CNS = test system: SF-539 CNS
UACC-257 melanoma = test system: UACC-257 melanoma
M14 melanoma = test system: M14 melanoma
HCT-15 colon = test system: HCT-15 colon
HT29 colon = test system: HT29 colon
SNB-75 CNS = test system: SNB-75 CNS
SNB-19 CNS = test system: SNB-19 CNS
U251 CNS = test system: U251 CNS
PC-3 prostate = test system: PC-3 prostate
SK-MEL-5 melanoma = test system: SK-MEL-5 melanoma
UACC-62 melanoma = test system: UACC-62 melanoma
LOX IMVI melanoma = test system: LOX IMVI melanoma
SK-MEL-28 melanoma = test system: SK-MEL-28 melanoma

| SMILES | growth (DU-145 prostate) [%] | growth (K-562 leukemia) | growth (MALME-3M melanoma) | growth (MDA-MB-231 breast) | growth (RXF 393 renal) | growth (SF-268 CNS) [%] | growth (SF-295 CNS) [%] | growth (SF-539 CNS) [%] | growth (UACC-257 melanoma) | growth (M14 melanoma) | growth (HCT-15 colon) | growth (HT29 colon) | growth (SNB-75 CNS) [%] | growth (SNB-19 CNS) [%] | growth (U251 CNS) [%] | growth (PC-3 prostate) [%] | growth (SK-MEL-5 melanoma) | growth (UACC-62 melanoma) | growth (LOX IMVI melanoma) | growth (SK-MEL-28 melanoma) |
| --- | --- | --- | --- | --- | --- | --- | --- | --- | --- | --- | --- | --- | --- | --- | --- | --- | --- | --- | --- | --- |
| C=CCn1c(C)nc2cc(Nc3nc(N4CCOCC4)nc4nc[nH]c34)ccc21 | 109 | 71% | 97.7% | 77.7% | 85.1% | 99 | 85 | 87.3 | 94% | 97% | 90.9% | 99.7% | 80.4 | 95.4 | 91.3 | 79.9 | 96.2% | 88.9% | 95.2% | 102% |
| CN(C)CCOc1nc2c3cccnc3cc(-c3cccc(Cl)c3)c2c2ncccc12 | 14.3 | -21% (active) | -90.4% (active) | -11.5% (active) | -87.4% (active) | 27.4 | 27.9 | 36.3 | -57.5% (active) | -82.1% (active) | -10.9% (active) | 1.5% (active) | 38.2 | 26.4 | 11.2 | 22.4 | 1.23% (active) | -75.6% (active) | -94.5% (active) | -81.6% (active) |
| CCOC(=O)c1ccccc1SC(C[N+](=O)[O-])c1ccccc1 (stereo not given) | 90.9 | 56.8% | 98% | 96.6% | 62.9% | 104 | 99.7 | 90 | 84.4% | 68.9% | 59.6% | 5.22% (active) | 85.1 | 95.2 | 81.8 | 78 | 84.3% | 97.8% | 30.9% | 98.3% |
| COc1ccc(/C(=C\c2cc(OC)c(OC)c(OC)c2)C(=O)N2CCCNCC2)cc1 | 115 | 108% | 113% | 94% | 98.4% | 106 | 101 | 108 | 102% | 105% | 103% | 106% | 88.7 | 100 | 109 | 91.8 | 99.7% | 105% | 103% | 111% |
| Cc1ccc2cc3c(NC(=O)c4cccnc4)nn(C)c3nc2c1 | 100 | 85.8% | 99.1% | 83.8% | 89.3% | 97.3 | 101 | 97.1 | 99.3% | 93.3% | 91.6% | 75.8% | 73.8 | 82.6 | 85.2 | 62.5 | 83.1% | 88.7% | 92.4% | 96% |
| O=C(Nc1ccc2[nH]c3ccccc3c2c1)c1ccccc1Cl | 75 | 10% (active) | 35.3% | 40.3% | 26.5% | 63 | 10.7 | 51.7 | 83.1% | 26.2% | 31.7% | 1.78% (active) | 59.1 | 82.9 | 32.6 | 54.1 | 30.3% | 56.4% | 33.9% | 57.8% |
| Clc1ccc(-c2nc(Br)cn3ccnc23)cc1 | 91 | 90.2% | 103% | 69.6% | 90.4% | 81.7 | 93.4 | 81.6 | 95.8% | 94.3% | 86.1% | 87.6% | 91 | 82.5 | 78.2 | 81.6 | 80.7% | 77.4% | 77.8% | 100% |
| COc1ccc(-c2nc(-c3ccccc3OCc3ccccc3OC)nc(C)c2C(C)=O)cc1 | 92.8 | 81.6% | 92.5% | 64.3% | 92.6% | 94.7 | 91.8 | 101 | 96% | 84.2% | 78.9% | 56.9% | 83.8 | 93.7 | 90.2 | 56.8 | 91.3% | 54.7% | 98.7% | 101% |
